Drawing on PubChem BioAssay (Tox21), this text covers Potency for 15 compounds.

Records with an inconclusive call do not appear. Activity calls are given as the source filed them. Calls come from the whole dose curve; as a rule, active = well fitted curve in the direction sought with a large enough effect in the repeat runs; inconclusive = weak or mixed curves; inactive = no such curve, though single readings can be large; an effect the other way counts as inactive or inconclusive.

The nature of test [1]: A CellTox Green Cytotoxicity Assay to monitor cytotoxicity in HEK293 cells - 32 hour (AID 1224881). Note: nearly all actives have a fitted effect of over 40% in size. Note: potency is the fitted concentration of half-maximal effect. In outline:
(§1)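 Real-time, in one plate: 600 HEK293 cells/well with dead-cell DNA dye, pinned compound after 5 h, 37 C incubation over 40 h; viable cells give no appreciable fluorescence.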

Test [2] in a line: A CellTox Green Cytotoxicity Assay to monitor cytotoxicity in HepG2 cells - 0 hour (AID 1224882). Note: nearly all actives have a fitted effect of over 35% in size. In outline: (§2)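 Cytotoxicity was tracked as dead-cell DNA fluorescence in HepG2 cells treated with test compounds at 37 C; each time-point value comes from one kinetic series spanning 0, 8, 16, 24, 32 and 40 h.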
Test [3] in a line: A CellTox Green Cytotoxicity Assay to monitor cytotoxicity in HepG2 cells - 32 hour (AID 1224883). Note: nearly all actives have a fitted effect of over 50% in size. Note: potency is the fitted concentration of half-maximal effect. In outline: as §2
Test [4] can be described thus: A CellTox Green Cytotoxicity Assay to monitor cytotoxicity in HEK293 cells - 8 hour (AID 1224884). Note: nearly all actives have a fitted effect of over 35% in size. An outline of the steps: as §1
Test [5] can be described thus: qHTS RealTime-Glo MT Cell Viability Assay in HepG2 cells - 16 hour (AID 1224885). Note: nearly all actives have a fitted effect of over 50% in size. Note: potency is the fitted concentration of half-maximal effect. An outline of the steps:
(§3)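 Compound treatment began 5 h after plating HepG2 cells (600/well) with NanoLuc luciferase and prosubstrate. Plates stayed at 37 C for 40 h; luminescence was captured at six time points, 0 h through 40 h.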

A short description of test [6]: qHTS RealTime-Glo MT Cell Viability Assay in HEK293 cells - 8 hour (AID 1224887). Note: nearly all actives have a fitted effect of over 50% in size. Note: potency is the fitted concentration of half-maximal effect. In outline:
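Kinetic, non-lysing viability readout. Seed HEK293 (600/well) with reagent, incubate 5 h at 37 C/5% CO2, pin 23 nL compound in DMSO, incubate at 37 C, read luminescence at 0, 8, 16, 24, 32, 40 h.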
(In general: qHTS replaces the single test concentration by a dilution series.)

Test [7] in a line: A CellTox Green Cytotoxicity Assay to monitor cytotoxicity in HEK293 cells - 16 hour (AID 1224888). Note: nearly all actives have a fitted effect of over 35% in size. Note: potency is the fitted concentration of half-maximal effect. An outline of the steps:
as §1

Test [8] in a line: qHTS RealTime-Glo MT Cell Viability Assay in HepG2 cells - 0 hour (AID 1224889). Note: nearly all actives have a fitted effect of over 50% in size. An outline of the steps:
as §3

Test [9] is described as follows: A CellTox Green Cytotoxicity Assay to monitor cytotoxicity in HepG2 cells - 8 hour (AID 1224890). Note: nearly all actives have a fitted effect of over 45% in size. In outline: as §2
Test [10] in a line: qHTS RealTime-Glo MT Cell Viability Assay in HEK293 cells - 24 hour (AID 1224886). Note: nearly all actives have a fitted effect of over 50% in size. Note: potency is the fitted concentration of half-maximal effect. In outline:
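Quantitative high-throughput screen of the Tox21 10K library in HEK293: cells and RealTime-Glo reagents plated together, compound added at 5 h, luminescence monitored through 40 h at 37 C.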

Turning to `NC1CCC(CC2CCC(N)CC2)CC1` (centres undefined), the Potency entry in test [1], in test [2], in test [3], in test [4], in [5] and in [6] was “inactive” in each case. The Potency result in [7], in [8] and in test [9] was “inactive” each time.
Regarding `CC(C)C(Nc1ccc(C(F)(F)F)cc1Cl)C(=O)OC(C#N)c1cccc(Oc2ccccc2)c1` (centres undefined), the Potency result in test [1], in [2], in test [3], in [4], in [5] and in test [10] was “inactive” in each case. The Potency result in test [7], in test [8] and in test [9] was “inactive” each time.
For `Cc1nn(-c2cc(NS(C)(=O)=O)c(Cl)cc2Cl)c(=O)n1C(F)F`, the Potency result in [1], in test [2], in [3], in test [4], in [5] and in test [10] was “inactive” each time. Also, the Potency entry in [6], in test [7], in test [8] and in [9] was “inactive” each time.
As for `O=c1[nH]c(Cl)c(Cl)cc1Cl`, the Potency entry in test [1], in [2], in test [3], in test [4], in test [5] and in test [10] was “inactive” each time. The Potency result in [6], in [7], in [8] and in [9] was “inactive” throughout.
Regarding `CCC[CH2][Sn]([CH2]CCC)([O]C(C)=O)[O]C(C)=O`, the Potency was 392 nM (active) in test [1]; 221 nM (active) in [3]; 554 nM (active) in test [5]; 87.9 nM (active) in test [10]; 4400 nM (active) in test [7]. Moreover, the Potency entry in test [2], in test [4], in test [8] and in test [9] was “inactive” each time.
Regarding `CC1(C)[C@H](/C=C2\CCSC2=O)[C@@H]1C(=O)OCc1coc(Cc2ccccc2)c1`, the Potency entry in test [1], in test [2], in test [3], in test [4], in test [7] and in test [8] was “inactive” throughout. Moreover, the Potency result in test [9] is “inactive”. In addition, the Potency in [6] was 38900 nM (active).
Turning to `CSSC`, the Potency result in test [1], in test [2], in test [3], in test [4], in test [5] and in [6] was “inactive” each time. Besides, the Potency result in test [7], in test [8] and in [9] was “inactive” throughout.
On to `O=C(NC(=O)c1ccccc1Cl)Nc1ccc(OC(F)(F)F)cc1`, for which the Potency entry in test [1], in [2], in test [3], in [4], in test [5] and in test [6] was “inactive” in each case. In addition, the Potency entry in test [7], in test [8] and in test [9] was “inactive” in each case.
`Cc1ccc(C)c2ccccc12`: the Potency in test [1] was 38900 nM (active). Moreover, the Potency entry in test [2], in [3], in test [4], in test [5], in [10] and in [8] was “inactive” throughout. For the same compound, the Potency entry in test [9] is “inactive”.
Turning to `CC(C)(C)c1ccc(OP(=O)(Oc2ccccc2)Oc2ccccc2)cc1`, the Potency result in [1], in [2], in [3], in test [4], in test [5] and in test [7] was “inactive” throughout. Further, the Potency entry in [8] and in test [9] was “inactive” each time.
For the compound `O=[N+]([O-])c1cccc2cccc([N+](=O)[O-])c12`, the Potency result in test [1], in test [2], in test [3], in [4], in [5] and in test [10] was “inactive” each time. For the same compound, the Potency result in [6], in test [7], in test [8] and in test [9] was “inactive” each time.
Consider `CC(C)[C@@H](Nc1ccc(C(F)(F)F)cc1Cl)C(=O)OC(C#N)c1cccc(Oc2ccccc2)c1` (some centres undefined), for which the Potency entry in [1], in test [2], in test [3], in test [4], in test [5] and in [10] was “inactive” each time. Besides, the Potency entry in test [7], in test [8] and in [9] was “inactive” throughout.
Regarding `N#CSCc1ccccc1`, the Potency entry in test [1], in test [2], in test [4], in test [5], in [10] and in test [6] was “inactive” each time. Besides, the Potency result in test [7], in [8] and in test [9] was “inactive” throughout.
As to `C=Cc1cccc(CCl)c1`, the Potency entry in test [1], in test [2], in [3], in test [5], in test [10] and in [6] was “inactive” each time. The Potency result in [8] and in test [9] was “inactive” throughout.
For `CN1C2CCC(C)(C)C1CC(OC(=O)C(O)(c1cccs1)c1cccs1)C2` (centres undefined), the Potency entry in test [1], in test [2], in test [4], in [5], in [10] and in test [6] was “inactive” each time. The Potency result in test [7], in test [8] and in [9] was “inactive” each time.
